The supplement of paper PMC10849652
Targets with a hit are over-represented here; the source holds about 7,900 in all. About 0.6% of all pairs of compound and target were hits. A number with no mark means an inactive call.

Tests used:
Experiment in all cases: log2 fold change, soluble protein after heating vs DMSO (PISA); higher = thermal stabilisation; K562 cells, 10 uM, 30 min; active = over 0.2 and 3.5 SD of the protein, either way, in both replicates (recomputed)
[1] = compound: CC[C@@H]1C(=O)N(C)c2cnc(Nc3ccc(C(=O)NC4CCN(C)CC4)cc3OC)nc2N1C1CCCC1
In short: (§1)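 K562 cells at 2×10^6 cells/mL were given 10 μM compound for 30 min. Aliquots then went through 3 min of heating across 48°C-58°C, were pooled, and were extracted in PBS with 0.5% NP-40 at 4°C, and the supernatant after 21,000xg for 90 min was quantified by TMTpro 16plex LC-MS/MS with channel sums equalised. Thermal stability relative to control samples, from duplicates, is given as log2 fold change.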

[2] = compound: CC[C@@H]1C(=O)N(C)c2cnc(Nc3ccc(C(=O)N[C@H]4CC[C@H](N5CCN(CC6CC6)CC5)CC4)cc3OC)nc2N1C(C)C [volasertib]
In short: as §1

[3] = compound: CC[C@H](C)N1C=C(C2=C(C=C(C=C21)C3=CN=C(C=C3)N4CCNCC4)C(=O)NCC5=C(C=C(NC5=O)C)C)C
In short: as §1

[4] = compound: CC[C@H](C)[C@@H](C(=O)N[C@@H]([C@@H](C)O)C(=O)N[C@@H](CC(C)C)C(=O)[C@]1(CO1)C)NC(=O)[C@H]([C@@H](C)CC)N(C)C(=O)C [epoxomicin]
In short: as §1

[5] = compound: CCn1cc(-c2ccnc3[nH]c(-c4cccc(CN(C)C)c4)cc23)c(-c2ccc(NC(=O)N(C)C)cc2)n1
In short: as §1

[6] = compound: CN(CCOC1=CC=C(C=C1)C[C@H]2C(=O)NC(=O)S2)C3=CC=CC=N3 (racemic) [rosiglitazone]
In short: as §1

[7] = compound: CN1CCC(CNc2ccc3ncc(-c4cccc(OC(F)(F)F)c4)n3n2)CC1
In short: as §1

[8] = compound: CN1CCN(c2nc(C3=C(c4c[nH]c5ccccc45)C(=O)NC3=O)c3ccccc3n2)CC1 [sotrastaurin]
In short: as §1

[9] = compound: CNCc1ccc(-c2[nH]c3cc(F)cc4c3c2CCNC4=O)cc1 [rucaparib]
In short: as §1

[10] = compound: COC(=O)N[C@@H](C)CNc1nccc(-c2cn(C(C)C)nc2-c2cc(Cl)cc(NS(C)(=O)=O)c2F)n1 [encorafenib]
In short: as §1

[11] = compound: CCn1c(C(=O)N(C2CC2)C2CC2)cc2c3c(ncn3C)c(Nc3cc(C)n(C)n3)nc21
In short: as §1

[12] = compound: CN(C)CC(=O)Nc1ccc2[nH]c(=O)c3ccccc3c2c1
In short: as §1

[13] = compound: CN1C2=C(C3=C1C(=O)N(N=C3)CC4=CC(=CC=C4)N)SC(=C2)S(=O)C
In short: as §1

[14] = compound: CN1CCN(CCOc2cc(OC3CCOCC3)c3c(Nc4c(Cl)ccc5c4OCO5)ncnc3c2)CC1 [saracatinib]
In short: as §1

[15] = compound: CN1CC[C@H](c2c(O)cc(O)c3c(=O)cc(-c4ccccc4Cl)oc23)[C@H](O)C1 [alvocidib]
In short: as §1

[16] = compound: CN1CCc2c(c3ccccc3n2Cc2ccc(C(=O)NO)cc2)C1 [Tubastatin A]
In short: as §1

[17] = compound: CNC(=O)C1=CC=CC=C1NC2=NC(=NC=C2Cl)NC3=C(C=C(C=C3)N4CCOCC4)OC
In short: as §1

[18] = compound: CNC(=O)c1ccc(Nc2ncc(C(F)(F)F)c(NCc3nccnc3N(C)S(C)(=O)=O)n2)cc1 [defactinib]
In short: as §1

[19] = compound: CNc1nc(-c2ccc3c(N)n[nH]c3c2)cc(N2C[C@@H](C(=O)NC3CCCCC3)CC[C@H]2C)n1
In short: as §1

[20] = compound: COC(=O)[C@H](CCSC)NC(=O)C1=C(C=C(C=C1)NC[C@H](CS)N)C2=CC=CC=C2
In short: as §1

UniProt O43913, sequence (O43913 whole entry, looked up): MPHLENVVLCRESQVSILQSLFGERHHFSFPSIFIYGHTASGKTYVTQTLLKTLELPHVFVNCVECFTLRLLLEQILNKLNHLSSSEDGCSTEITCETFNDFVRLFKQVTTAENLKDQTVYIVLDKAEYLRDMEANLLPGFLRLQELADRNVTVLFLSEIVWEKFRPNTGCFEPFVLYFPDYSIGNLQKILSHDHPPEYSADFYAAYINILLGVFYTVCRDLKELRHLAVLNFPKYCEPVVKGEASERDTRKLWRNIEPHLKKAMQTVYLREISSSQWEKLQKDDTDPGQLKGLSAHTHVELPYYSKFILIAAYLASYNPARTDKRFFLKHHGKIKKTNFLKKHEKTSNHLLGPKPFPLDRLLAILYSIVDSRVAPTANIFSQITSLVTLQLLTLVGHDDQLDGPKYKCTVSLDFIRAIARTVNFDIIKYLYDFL
UniProt Q15746, sequence (Q15746 whole entry, looked up): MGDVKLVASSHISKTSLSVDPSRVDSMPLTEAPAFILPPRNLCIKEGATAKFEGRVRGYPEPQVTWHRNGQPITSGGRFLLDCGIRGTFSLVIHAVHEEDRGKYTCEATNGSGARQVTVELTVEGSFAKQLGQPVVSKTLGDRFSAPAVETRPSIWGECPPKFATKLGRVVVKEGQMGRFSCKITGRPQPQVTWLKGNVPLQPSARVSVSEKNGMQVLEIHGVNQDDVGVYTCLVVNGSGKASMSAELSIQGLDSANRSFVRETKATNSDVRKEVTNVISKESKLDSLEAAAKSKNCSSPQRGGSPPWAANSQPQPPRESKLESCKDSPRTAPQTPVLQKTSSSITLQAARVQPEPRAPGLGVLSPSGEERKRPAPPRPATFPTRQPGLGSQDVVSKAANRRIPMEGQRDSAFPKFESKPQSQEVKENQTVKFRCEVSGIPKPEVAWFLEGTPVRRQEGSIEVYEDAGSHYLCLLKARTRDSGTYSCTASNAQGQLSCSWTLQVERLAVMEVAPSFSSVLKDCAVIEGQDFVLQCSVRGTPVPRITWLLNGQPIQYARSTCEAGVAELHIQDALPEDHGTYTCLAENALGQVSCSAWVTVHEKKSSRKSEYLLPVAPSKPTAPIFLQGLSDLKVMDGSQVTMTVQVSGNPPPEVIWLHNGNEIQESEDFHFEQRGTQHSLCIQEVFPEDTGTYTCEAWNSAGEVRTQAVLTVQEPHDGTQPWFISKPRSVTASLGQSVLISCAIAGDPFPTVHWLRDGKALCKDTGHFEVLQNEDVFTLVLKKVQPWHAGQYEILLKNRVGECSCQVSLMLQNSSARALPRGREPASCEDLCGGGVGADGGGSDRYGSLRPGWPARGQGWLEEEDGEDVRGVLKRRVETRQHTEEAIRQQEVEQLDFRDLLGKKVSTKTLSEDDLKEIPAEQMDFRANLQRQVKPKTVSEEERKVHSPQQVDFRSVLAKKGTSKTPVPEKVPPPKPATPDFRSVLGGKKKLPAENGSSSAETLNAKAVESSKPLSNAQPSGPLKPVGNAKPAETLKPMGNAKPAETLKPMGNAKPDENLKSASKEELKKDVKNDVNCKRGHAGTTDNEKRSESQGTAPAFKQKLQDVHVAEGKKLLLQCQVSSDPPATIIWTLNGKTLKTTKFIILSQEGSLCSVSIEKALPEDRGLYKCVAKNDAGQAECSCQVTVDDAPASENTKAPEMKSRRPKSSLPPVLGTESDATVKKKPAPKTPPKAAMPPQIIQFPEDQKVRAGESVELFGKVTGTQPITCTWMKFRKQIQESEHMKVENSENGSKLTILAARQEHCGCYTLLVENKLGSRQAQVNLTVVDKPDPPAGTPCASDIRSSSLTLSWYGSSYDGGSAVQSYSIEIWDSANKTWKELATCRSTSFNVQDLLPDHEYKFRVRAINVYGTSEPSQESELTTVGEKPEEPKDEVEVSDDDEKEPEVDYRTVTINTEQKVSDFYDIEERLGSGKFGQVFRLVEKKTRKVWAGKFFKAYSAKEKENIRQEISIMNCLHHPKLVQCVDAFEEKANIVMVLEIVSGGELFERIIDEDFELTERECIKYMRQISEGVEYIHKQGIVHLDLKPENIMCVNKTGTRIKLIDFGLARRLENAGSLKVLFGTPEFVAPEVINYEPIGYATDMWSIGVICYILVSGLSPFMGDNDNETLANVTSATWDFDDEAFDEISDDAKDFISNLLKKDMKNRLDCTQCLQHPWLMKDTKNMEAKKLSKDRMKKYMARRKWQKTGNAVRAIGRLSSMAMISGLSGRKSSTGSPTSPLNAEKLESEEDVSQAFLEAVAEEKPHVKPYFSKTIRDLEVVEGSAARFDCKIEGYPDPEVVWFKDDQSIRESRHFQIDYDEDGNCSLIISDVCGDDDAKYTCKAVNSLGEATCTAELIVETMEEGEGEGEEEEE
UniProt Q9UK23, sequence (Q9UK23 whole entry, looked up): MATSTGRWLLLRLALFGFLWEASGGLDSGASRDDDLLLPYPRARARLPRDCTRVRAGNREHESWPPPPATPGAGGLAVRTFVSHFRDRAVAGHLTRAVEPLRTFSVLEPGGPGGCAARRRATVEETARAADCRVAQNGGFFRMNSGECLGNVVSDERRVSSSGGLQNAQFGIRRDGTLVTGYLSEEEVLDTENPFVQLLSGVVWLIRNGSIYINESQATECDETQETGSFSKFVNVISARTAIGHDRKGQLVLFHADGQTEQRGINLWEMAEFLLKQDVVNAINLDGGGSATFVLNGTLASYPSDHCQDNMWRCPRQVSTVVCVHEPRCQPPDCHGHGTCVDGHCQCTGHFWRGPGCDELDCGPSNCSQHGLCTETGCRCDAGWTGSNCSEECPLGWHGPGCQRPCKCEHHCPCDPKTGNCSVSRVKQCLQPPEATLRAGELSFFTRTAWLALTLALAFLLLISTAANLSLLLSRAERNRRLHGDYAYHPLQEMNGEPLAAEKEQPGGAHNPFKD
UniProt B2RBV5, sequence (B2RBV5 whole entry, looked up): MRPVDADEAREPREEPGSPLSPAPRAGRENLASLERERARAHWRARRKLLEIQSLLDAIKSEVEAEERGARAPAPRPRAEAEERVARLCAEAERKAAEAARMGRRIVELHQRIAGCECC
UniProt O75052, sequence (O75052 whole entry, looked up): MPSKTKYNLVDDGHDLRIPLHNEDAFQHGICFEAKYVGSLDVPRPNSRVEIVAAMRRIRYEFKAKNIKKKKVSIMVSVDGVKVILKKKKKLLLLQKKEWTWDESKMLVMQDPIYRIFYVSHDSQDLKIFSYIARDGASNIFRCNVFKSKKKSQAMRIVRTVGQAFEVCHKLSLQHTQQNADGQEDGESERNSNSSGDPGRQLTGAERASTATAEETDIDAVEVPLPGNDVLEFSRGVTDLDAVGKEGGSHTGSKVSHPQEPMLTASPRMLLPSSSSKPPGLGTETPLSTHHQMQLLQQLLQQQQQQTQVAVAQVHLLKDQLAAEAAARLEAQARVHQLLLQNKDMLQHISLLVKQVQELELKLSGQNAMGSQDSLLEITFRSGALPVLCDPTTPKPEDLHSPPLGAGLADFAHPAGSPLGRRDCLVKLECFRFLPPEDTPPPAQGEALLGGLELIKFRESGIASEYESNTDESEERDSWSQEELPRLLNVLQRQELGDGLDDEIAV
UniProt Q9BS92, sequence (Q9BS92 whole entry, looked up): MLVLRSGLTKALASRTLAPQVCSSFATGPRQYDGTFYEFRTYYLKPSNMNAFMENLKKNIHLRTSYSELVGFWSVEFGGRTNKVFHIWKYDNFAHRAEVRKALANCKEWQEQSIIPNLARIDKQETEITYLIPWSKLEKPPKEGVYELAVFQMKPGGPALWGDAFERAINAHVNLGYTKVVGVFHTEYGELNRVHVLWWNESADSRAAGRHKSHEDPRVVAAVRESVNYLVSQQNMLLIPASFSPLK
UniProt P25208, sequence (P25208 whole entry, looked up): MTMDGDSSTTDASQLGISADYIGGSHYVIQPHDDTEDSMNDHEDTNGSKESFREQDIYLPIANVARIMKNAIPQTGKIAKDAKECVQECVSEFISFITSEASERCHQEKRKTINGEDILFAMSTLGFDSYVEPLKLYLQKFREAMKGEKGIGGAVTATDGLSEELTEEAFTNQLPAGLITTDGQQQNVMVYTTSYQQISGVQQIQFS
UniProt P51956, sequence (P51956 whole entry, looked up): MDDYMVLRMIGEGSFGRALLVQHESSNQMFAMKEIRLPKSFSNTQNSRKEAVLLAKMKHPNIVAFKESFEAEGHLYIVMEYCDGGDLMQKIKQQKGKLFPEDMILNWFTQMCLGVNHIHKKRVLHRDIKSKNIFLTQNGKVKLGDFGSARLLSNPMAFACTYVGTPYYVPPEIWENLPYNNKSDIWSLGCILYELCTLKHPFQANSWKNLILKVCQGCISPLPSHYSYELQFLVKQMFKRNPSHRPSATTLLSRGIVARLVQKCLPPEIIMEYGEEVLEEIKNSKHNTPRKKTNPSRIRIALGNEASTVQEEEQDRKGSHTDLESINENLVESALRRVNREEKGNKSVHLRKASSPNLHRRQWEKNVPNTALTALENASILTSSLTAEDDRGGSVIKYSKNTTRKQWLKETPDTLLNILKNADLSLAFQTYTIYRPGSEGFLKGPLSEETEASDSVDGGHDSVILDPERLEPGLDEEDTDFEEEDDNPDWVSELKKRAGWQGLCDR
UniProt P03886, sequence (P03886 whole entry, looked up): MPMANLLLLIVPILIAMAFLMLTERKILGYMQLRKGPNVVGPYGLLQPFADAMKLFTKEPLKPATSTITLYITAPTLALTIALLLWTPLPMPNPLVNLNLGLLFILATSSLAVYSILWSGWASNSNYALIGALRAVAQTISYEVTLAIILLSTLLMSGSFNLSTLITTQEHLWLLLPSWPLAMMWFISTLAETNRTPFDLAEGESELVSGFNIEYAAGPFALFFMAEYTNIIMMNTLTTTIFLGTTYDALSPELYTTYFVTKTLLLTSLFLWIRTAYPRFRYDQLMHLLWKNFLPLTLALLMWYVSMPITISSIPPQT
UniProt O75607, sequence (O75607 whole entry, looked up): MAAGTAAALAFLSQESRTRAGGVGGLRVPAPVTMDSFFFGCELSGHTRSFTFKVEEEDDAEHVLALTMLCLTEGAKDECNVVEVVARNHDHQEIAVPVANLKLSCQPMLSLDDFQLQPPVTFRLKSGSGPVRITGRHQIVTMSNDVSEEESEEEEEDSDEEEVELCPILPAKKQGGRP

Target	log2 fold change [1]	log2 fold change [2]	log2 fold change [3]	log2 fold change [4]	log2 fold change [5]	log2 fold change [6]	log2 fold change [7]	log2 fold change [8]	log2 fold change [9]	log2 fold change [10]	log2 fold change [11]	log2 fold change [12]	log2 fold change [13]	log2 fold change [14]	log2 fold change [15]	log2 fold change [16]	log2 fold change [17]	log2 fold change [18]	log2 fold change [19]	log2 fold change [20]
NA (UniProt B2RBV5)	0.135	0.163	0.049	0.593 (active)	0.128	-0.009	-0.08	-0.057	-0.16	-0.09	–	–	–	–	–	–	–	–	–	–
NPM3 (UniProt O75607)	0.065	0.124	-0.099	–	0.014	-0.122	0.145	0	0.155	0.034	0.036	-0.011	0.143	0	0.032	0.031	-0.06	0.001	-0.042	-0.04
MYLK (UniProt Q15746)	-0.015	-0.148	-0.172	–	0.042	0.202	-0.005	-0.036	-0.083	0.337	-0.047	0.184	-0.126	0.177	-0.091	0.036	0.716	-0.034	-0.079	-0.216
NMU (UniProt P48645)	0.094	0.072	0	0.077	0.008	-0.021	0.271	–	-0.076	0.034	-0.044	-0.017	-0.008	-0.017	0.044	0.149	-0.055	-0.08	-0.09	-0.042
MRPS21 (UniProt P82921)	0.062	-0.008	0.063	0.064	–	0.165	–	0.036	-0.016	0.045	-0.052	0.058	-0.205	-0.193	-0.095	-0.056	0.038	-0.075	0.127	-0.075
MRPS10 (UniProt P82664)	0.02	0.027	0.088	-0.022	0.045	0.003	0.068	-0.076	0.006	0.014	-0.021	0.085	0.066	-0.029	-0.007	0.035	-0.034	-0.071	0.097	-0.055
MT-ND1 (UniProt P03886)	-0.157	0.147	0.035	0.063	–	-0.071	–	-0.005	-0.041	0.017	0.094	0.253	-0.115	0.1	-0.071	0.123	-0.025	-0.068	-0.11	-0.058
NAGPA (UniProt Q9UK23)	0.213	0.555 (active)	-0.065	0.071	0.084	-0.061	-0.083	-0.017	-0.132	0.014	-0.022	–	-0.084	-0.009	-0.008	0.068	0.022	–	-0.049	–
OXSM (UniProt Q9NWU1)	-0.063	-0.017	-0.022	0.018	-0.003	0.02	0.058	0.067	-0.018	-0.007	-0.048	-0.005	-0.025	0.095	-0.046	-0.01	0.038	-0.059	-0.033	-0.019
ORC5 (UniProt O43913)	-0.196	-0.42	0.074	–	-0.103	0.084	-0.203	0.149	0.094	0.033	-0.071	0.105	-0.029	-0.081	-0.195	0.093	-0.097	-0.182	-0.009	-0.05
MTHFD1, A0A384N5Y3	-0.152	-0.011	0.065	0.002	-0.113	0.023	-0.081	0.025	-0.039	-0.003	–	0.045	-0.084	-0.047	-0.129	0.032	–	-0.173	-0.004	-0.036
MMADHC (UniProt Q9H3L0)	-0.024	-0.482 (active)	0.087	–	0.03	0.015	0.181	–	0.139	-0.031	-0.013	0.006	0.047	-0.044	0.031	0.07	-0.011	-0.061	0.062	-0.011
MRPS26 (UniProt Q9BYN8)	0.011	-0.094	–	0.033	-0.023	0.053	-0.092	-0.013	0.093	0.089	-0.094	0.003	0.052	-0.094	0.025	0.156	0.003	-0.01	0.122	0.003
NIPSNAP3B (UniProt Q9BS92)	-0.238	-0.028	0.039	–	-0.019	-0.069	0.073	0.066	0.31 (active)	-0.289	-0.039	-0.088	-0.176	0.122	-0.029	0.01	0.112	-0.026	-0.088	0.008
NEK3 (UniProt P51956)	-0.046	-0.162	0.167	0.067	-0.125	–	-0.465 (active)	-0.125	-0.013	0	-0.024	0.014	0.002	0.022	-0.169	-0.194	-0.027	-0.182	0.007	0.036
NFYB (UniProt P25208)	0.008	0.019	-0.029	–	-0.055	-0.054	0.085	-0.084	-0.099	-0.051	-0.007	-0.011	0.031	0.111	0.162	-0.143	0	-0.001	-0.019	0.03
NOS1AP (UniProt O75052)	0.092	0.035	–	0.056	–	-0.001	–	–	-0.403	0.092	0.04	0.225	–	–	0.179	-0.112	-0.089	0.193	–	-0.074
NME2P1 (UniProt O60361)	0.117	0.03	-0.177	0.033	0.198	0.166	-0.074	0.057	-0.814 (active)	0.003	-0.162	-0.021	–	–	0.004	0.059	-0.145	0.034	–	-0.017
